Each structure is given as a SMILES string. The panel holds about 83,000 compounds, 20% with a hit somewhere; the sample as a whole holds those more often.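 Plates (96-well) were seeded with cells, treated with compound at one concentration, and incubated for 48 hours before percent growth was determined.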 A number with no mark means an inactive call. The source made the active and inactive calls. How the source made its calls: active means growth percent below 10; inactive means the rest.

The text below walks through data of PubChem BioAssay (NCI).

Among the test systems are DU-145 prostate; K-562 leukemia; MALME-3M melanoma; MDA-MB-231 breast; RXF 393 renal; SF-268 CNS; SF-295 CNS; SF-539 CNS; UACC-257 melanoma; M14 melanoma.
What all share (test): NCI-60 one-dose screen, 48 h (100 = growth as untreated, 0 = no growth, -100 = all killed)
What all share (details): 10 µM unless noted

As for `CCCCCN1C=C/C(=C\C(=O)n2ccc3ccccc32)c2ccccc21`, the growth in the assay on DU-145 prostate is 101%; in the assay on K-562 leukemia, 75%; in the assay with MALME-3M melanoma it was 81.7%; in the assay with MDA-MB-231 breast, 93.2%; with RXF 393 renal, 103%; in the assay on SF-268 CNS, 92.5%. Besides, the growth in the assay on SF-295 CNS was 87.7%; in the assay with SF-539 CNS, 102%; in the assay on UACC-257 melanoma, 97.9%; in the assay on M14 melanoma, 92%.
Consider `COc1c(Cl)c2c(c(OC)c1OC)-c1ccc(SC)c(=O)cc1[C@@H](NC(=O)OCC(F)(F)F)CC2`, for which the growth in the assay with DU-145 prostate was -6.54% (active); in the assay on K-562 leukemia, 7.39% (active); in the assay with MALME-3M melanoma, 34.9%; in the assay on MDA-MB-231 breast, -1.03% (active); in the assay with RXF 393 renal, 18.7%; in the assay on SF-268 CNS it was 27.2%. In addition, the growth is 15% with SF-295 CNS, -19% (active) with SF-539 CNS, 70.5% in the assay with UACC-257 melanoma and 0.43% (active) in the assay on M14 melanoma.
As to `COc1cc(/C=N/O)nc(-c2ccccn2)c1`, the growth is 24.7% in the assay with DU-145 prostate; 11.6% in the assay with K-562 leukemia; 6.48% (active) in the assay on MALME-3M melanoma; 26.5% in the assay with MDA-MB-231 breast; 21.2% in the assay on RXF 393 renal; 6.74% (active) in the assay with SF-268 CNS. In addition, the growth was 14.8% in the assay with SF-295 CNS, 4.89% (active) in the assay on SF-539 CNS, 5.15% (active) with UACC-257 melanoma and 6.86% (active) in the assay with M14 melanoma.
Turning to `O=C(CCN1CCCC1)Nc1ccc2c(Nc3ccc(Br)cc3)c3ccccc3nc2c1`, the growth in the assay on DU-145 prostate is -70.8% (active); in the assay with K-562 leukemia, -43.1% (active); in the assay on MALME-3M melanoma, -86.2% (active); with MDA-MB-231 breast, -49.4% (active); in the assay on RXF 393 renal it was 47%; with SF-268 CNS, -7.83% (active). In addition, the growth in the assay with SF-295 CNS is 46.3%; with SF-539 CNS, -67.9% (active); in the assay on UACC-257 melanoma, -48.4% (active); in the assay on M14 melanoma it was -75% (active).
In the case of `O=C(CSc1nc2ccccc2[nH]1)NCc1ccccc1`, the growth with DU-145 prostate was 110%; in the assay on MALME-3M melanoma, 109%; in the assay on MDA-MB-231 breast it was 103%; with RXF 393 renal, 101%; in the assay on SF-268 CNS, 98%; in the assay with SF-295 CNS it was 102%. Further, the figures for the growth with SF-539 CNS, with UACC-257 melanoma and with M14 melanoma were 95.6%, 100% and 107%, respectively.
With `COc1ccc(CCn2cncc2-c2c[nH]c3ccccc23)cc1`, the growth with DU-145 prostate is 102%; with K-562 leukemia, 87%; in the assay with MALME-3M melanoma, 90.8%; with MDA-MB-231 breast, 74.5%; in the assay with RXF 393 renal, 87.8%; with SF-268 CNS it was 80.9%. Also, the growth with SF-295 CNS was 74.1%; in the assay with SF-539 CNS, 93.4%; with UACC-257 melanoma, 102%; in the assay with M14 melanoma, 92.6%.
As for `C=C1C(=O)O[C@H]2[C@H]1CC/C(CNC(=O)c1cccc3ccccc13)=C\CC[C@@]1(C)O[C@@H]21`, the growth is 33.8% in the assay with DU-145 prostate; 36.2% in the assay with MALME-3M melanoma; 34.1% in the assay with MDA-MB-231 breast; 27.5% with RXF 393 renal; 63.1% with SF-268 CNS; 85.9% in the assay with SF-295 CNS. The figures for the growth in the assay with SF-539 CNS, with UACC-257 melanoma and with M14 melanoma were 59.7%, 66.2% and 38.2%, respectively.
Regarding `C=C1C(=O)O[C@H]2[C@H]1CC/C(CNC(=O)/C=C/c1cccc(OC)c1)=C\CC[C@@]1(C)O[C@@H]21`, the growth was 13.2% in the assay with DU-145 prostate; 3.75% (active) in the assay with K-562 leukemia; -45% (active) in the assay with MALME-3M melanoma; 7.34% (active) in the assay on MDA-MB-231 breast; -80.5% (active) in the assay on RXF 393 renal; 48.4% with SF-268 CNS. In addition, the growth in the assay on SF-295 CNS was 71.8%; with SF-539 CNS, -70.5% (active); in the assay on UACC-257 melanoma, -6.14% (active); with M14 melanoma, -36.8% (active).
Take `Cc1nn(-c2ccccc2)c(Cl)c1/C=C/C(=O)c1ccc(F)cc1`: the growth was 104% in the assay on DU-145 prostate; 93.2% in the assay with MALME-3M melanoma; 97.9% with MDA-MB-231 breast; 80.8% with RXF 393 renal; 96.8% with SF-268 CNS; 91.2% with SF-295 CNS. Moreover, the growth was 89.9% in the assay on SF-539 CNS, 88.9% in the assay on UACC-257 melanoma and 80.6% in the assay with M14 melanoma.
`O=C(Cc1ccc(/C=C/C(=O)c2ncc[nH]2)cc1)Nc1ccc(Cl)cc1`: the growth is 18.4% with DU-145 prostate; 8.02% (active) in the assay on K-562 leukemia; 89.3% in the assay with MALME-3M melanoma; 22.3% in the assay on MDA-MB-231 breast; 49.7% with RXF 393 renal; 12% in the assay on SF-268 CNS. Also, the growth is 8.31% (active) in the assay with SF-295 CNS, -23.1% (active) in the assay with SF-539 CNS, 78.7% with UACC-257 melanoma and 63.6% in the assay on M14 melanoma.
`CCCCCC(=O)Oc1ccc(/C(=C(/C)Cc2ccc(OC)cc2)c2ccc(OCCCN(C)C)cc2)cc1`: the growth with DU-145 prostate is 90.4%; in the assay with K-562 leukemia, 6.07% (active); with MALME-3M melanoma, 74.9%; with MDA-MB-231 breast, 66.1%; in the assay on RXF 393 renal, 61.6%; with SF-268 CNS, 70.1%. Also, the growth in the assay on SF-295 CNS is 32.4%; in the assay with SF-539 CNS, 66.8%; in the assay on UACC-257 melanoma it was 75.9%; in the assay on M14 melanoma, 36.3%.
With `COc1ccc(/C=C/c2nc(Nc3ccc(Cl)cc3)c3ccccc3n2)cc1`, the growth was 50.2% with DU-145 prostate; 94.6% in the assay with MALME-3M melanoma; 38.2% in the assay on MDA-MB-231 breast; 56.6% in the assay on RXF 393 renal; 54.3% in the assay on SF-268 CNS; 72.6% with SF-295 CNS. In addition, the growth in the assay with SF-539 CNS was 90.9%; in the assay on UACC-257 melanoma, 92.2%; in the assay on M14 melanoma, 34.3%.
On to `Cn1cc(-c2nc(-c3c[nH]c4c(Cl)nccc34)cs2)c2cc(F)ccc21`, for which the growth in the assay with DU-145 prostate is 97.4%; in the assay on MALME-3M melanoma, 120%; in the assay on MDA-MB-231 breast, 100%; in the assay with RXF 393 renal, 106%; in the assay on SF-268 CNS, 114%; with SF-295 CNS, 105%. Moreover, the growth is 107% with SF-539 CNS, 70.2% in the assay with UACC-257 melanoma and 99.9% in the assay with M14 melanoma.
